Inconclusive results are not listed. Calls of active or inactive are those of the source. The calls were made as follows, unless noted: active = hit-call score of the fitted dose curve at least 0.9, where 1 is the maximum; inactive = score below 0.9.
Experiments:
[1] = ACEA_ER_80hr: ACEA Biosciences xCELLigence Real-Time Cell Analysis on Estrogen Receptor Agonism for Proliferation (AID 2282667; active = hit-call score of the fitted dose curve at least 0.9, where 1 is the maximum); conditions: T47D proliferation, impedance (xCELLigence), 80 h
Outline: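 T-47D cells monitored by electrical impedance (xCELLigence) with compound present throughout; 80 h timepoint, positive-direction fitting versus DMSO. Eight-point 1:4 dilutions from 100 uM final, duplicate plates.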

[2] = ATG_CRE_CIS: Attagene CIS-FACTORIAL HepG2 Assay for human cAMP Responsive Element (CRE) binding protein 3 (AID 2282926); conditions: HepG2 CRE cis-reporter, Attagene multiplexed mRNA; actives raise or lower the signal
Outline: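 Induced reporter mRNA from a CRE cis element, measured in HepG2 among many multiplexed units at 24 h. Detection used RT-PCR plus capillary electrophoresis of fluorescent fragments; DMSO served as negative control.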

[3] = target: CCAAT/enhancer-binding protein beta (Homo sapiens) (UniProt P17676); assay: ATG_C_EBP_CIS: Attagene CIS-FACTORIAL HepG2 Assay for human CCAAT/Enhancer Binding Protein (C/EBP) beta (AID 2282927); conditions: HepG2 Attagene cis-factorial transcription factor reporter; actives raise or lower the signal
Outline: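 Following a 24 h incubation with test chemical, transfected HepG2 cells yielded RNA whose reporter transcripts were quantified by RT-PCR and fluorescent capillary electrophoresis, with DMSO serving as baseline for bidirectional fitting.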

[4] = ATG_CMV_CIS: Attagene CIS-FACTORIAL HepG2 Assay for human CMV (Internal Marker) (AID 2282928); conditions: HepG2 CMV promoter reporter, transcription factor profiling; actives raise or lower the signal;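 also: endpoint acts as a background internal control marker rather than a target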
Outline: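 24 h chemical treatment, HepG2 with transient multi-reporter transfection; RNA → oligo(dT) RT → PCR → 6-FAM extension → HpaI digest → CE fluorescence. Bidirectional fit, DMSO negative control.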

[5] = ATG_DR4_LXR_CIS: Attagene CIS-FACTORIAL HepG2 Assay for human Liver X Receptor (LXR), DR4 submotif (AID 2282929); conditions: HepG2 Attagene DR4 cis-reporter, mRNA transcription; actives raise or lower the signal
Outline: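 The endpoint is DR4-element-driven reporter transcripts after 24 h chemical exposure of transfected HepG2 cells. These were measured via RT-PCR and capillary electrophoresis, and gain or loss of signal was fitted relative to DMSO controls.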

[6] = ATG_AP_2_CIS: Attagene CIS-FACTORIAL HepG2 Assay for human Activator Protein 2 (AP-2) (AID 2282932); conditions: HepG2 AP-2 cis-reporter, Attagene transcription factor profiling; actives raise or lower the signal
Outline: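 Assay in transfected HepG2 with promoter-regulated reporters, 24 h incubation after dosing. Signal is reporter mRNA fluorescence (RT-PCR, capillary electrophoresis), analysed for both increases and decreases relative to DMSO controls.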

[7] = ATG_BRE_CIS: Attagene CIS-FACTORIAL HepG2 Assay for human Bone Morphogenetic Protein (BMP) Response Element (BRE) (AID 2282933); conditions: HepG2 BMP response element reporter, Attagene transcription factor profiling; actives raise or lower the signal
Outline: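 Read-out: reporter mRNA induction quantified by RT-PCR and capillary electrophoresis after 24 h chemical exposure of transfected HepG2 cells. Endogenous factor activity on the BMP response element; gain or loss fitted against DMSO baseline.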

[8] = target: Retinoic acid receptor alpha (Homo sapiens) (UniProt P10276); assay: ATG_DR5_RAR_CIS: Attagene CIS-FACTORIAL HepG2 Assay for human Retinoic Acid Receptor Alpha (RARE), DR5 submotif (AID 2282934); conditions: HepG2 Attagene cis-factorial RARE DR5 reporter, mRNA; actives raise or lower the signal
Outline: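 Endpoint fitted in both directions relative to DMSO as negative control. It reflects DR5 cis-element reporter mRNA induction in transiently transfected HepG2 cells, measured 24 h after dosing through RT-PCR and fluorescent capillary electrophoresis.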

[9] = target: Transcription factor E2F1 (Homo sapiens) (UniProt Q01094); assay: ATG_E2F_CIS: Attagene CIS-FACTORIAL HepG2 Assay for human E2F Transcription Factor 1 (AID 2282935); conditions: HepG2 Attagene cis-reporter, E2F reporter RNA transcripts; actives raise or lower the signal
Outline: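 In this cis-factorial format, endogenous factor activity drives transfected reporters in HepG2; transcripts collected at 24 h are quantified by fluorescence after RT-PCR and capillary separation.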

[10] = ATG_E_Box_CIS: Attagene CIS-FACTORIAL HepG2 Assay for human Enhancer Box (E-box) (AID 2282936); conditions: HepG2 E-box cis-reporter transcription, actives raise or lower the signal
Outline: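 Measured 24 h post-dosing in HepG2 cells transfected with multiple cis-regulated reporter units, signal being reporter mRNA induction detected by fluorescent RT-PCR with capillary electrophoresis; gain or loss fitted against DMSO.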

[11] = ATG_M_61_CIS: Attagene CIS-FACTORIAL HepG2 Assay for M61 Transcription Factor (Internal Marker) (AID 2282937); conditions: HepG2 Attagene CIS-FACTORIAL M61 internal marker reporter; actives raise or lower the signal
Outline: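 Readout is reporter mRNA by RT-PCR, fluorescent primer extension and capillary electrophoresis, with gain or loss fitted relative to DMSO. Transfected HepG2 cells carrying endogenous-TF-driven cis reporters were exposed to chemicals for 24 hours.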

[12] = ATG_EGR_CIS: Attagene CIS-FACTORIAL HepG2 Assay for human Early Growth Response 1 (EGR1) (AID 2282938); conditions: HepG2 Attagene CIS-FACTORIAL EGR reporter mRNA; actives raise or lower the signal
Outline: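 After 24 h compound exposure, RNA from reporter-transfected HepG2 cells was reverse-transcribed, PCR-amplified, fluorescently labelled and resolved by capillary electrophoresis. EGR1 reporter transcript changes, up or down, were fitted against DMSO, reflecting endogenous transcription-factor activity.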

[13] = ATG_M_19_CIS: Attagene CIS-FACTORIAL HepG2 Assay for M19 Transcription Factor (Internal Marker) (AID 2282939); conditions: HepG2 Attagene CIS-FACTORIAL M19 internal marker reporter; actives raise or lower the signal
Outline: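 Readout: fluorescent reporter-transcript fragments by capillary electrophoresis after RT-PCR. Human HepG2 liver cells carried transfected MRTU constructs reporting endogenous transcription-factor activity; exposure 24 h. Gain or loss of signal fitted relative to DMSO.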

[14] = ATG_ERE_CIS: Attagene CIS-FACTORIAL HepG2 Assay for Estrogen Response Element (ERE) (AID 2282940); conditions: HepG2 ERE cis-reporter, Attagene RNA transcript; actives raise or lower the signal
Outline: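 Readout: reporter mRNA induction by RT-PCR, FAM-labelled primer extension, HpaI digestion and capillary electrophoresis, 24 h after dosing transfected HepG2 cells. Endogenous transcription factors act on cis-element-regulated reporters. Gain or loss fitted against DMSO.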

[15] = target: Hepatocyte nuclear factor 3-beta (Homo sapiens) (UniProt Q9Y261); assay: ATG_FoxA2_CIS: Attagene CIS-FACTORIAL HepG2 Assay for human Forkhead box A2 (FOXA2) (AID 2282942); conditions: HepG2 cis-reporter transcription factor activity, 24 h; actives raise or lower the signal
Outline: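 Endogenous transcription factor activity is captured via cis-element-driven reporter transcripts in transfected HepG2. Total RNA taken at 24 h post-dosing; labelled RT-PCR products resolved by capillary electrophoresis. Gain or loss fitted versus DMSO.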

[16] = ATG_FoxO_CIS: Attagene CIS-FACTORIAL HepG2 Assay for human Forkhead box O (FoxO) (AID 2282943); conditions: HepG2 Attagene cis-reporter, FoxO element, mRNA; actives raise or lower the signal
Outline: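 Values reflect reporter mRNA induction or loss in HepG2 cells 24 h post-dosing, fitted bidirectionally with DMSO as negative control and baseline. Detection used RT-PCR and fluorescence capillary electrophoresis.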

[17] = ATG_GATA_CIS: Attagene CIS-FACTORIAL HepG2 Assay for human GATA Binding Protein (AID 2282944); conditions: HepG2 GATA cis-element reporter, Attagene multiplex mRNA; actives raise or lower the signal
Outline: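 Read-out: fluorescent reporter mRNA fragments resolved by capillary electrophoresis after RT-PCR. Human liver HepG2 cells carried transiently transfected cis-regulated reporter constructs; chemicals incubated 24 h; gain or loss of signal fitted relative to DMSO.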

[18] = target: Aryl hydrocarbon receptor (Homo sapiens) (UniProt P35869); assay: ATG_Ahr_CIS: Attagene CIS-FACTORIAL HepG2 Assay for human Aryl Hydrocarbon Receptor (Ahr) (AID 2282930); conditions: HepG2 AhR cis-factorial reporter transcription; actives raise or lower the signal
Outline: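 Values derive from bidirectional fitting against DMSO negative control. Underlying signal: cis-element reporter mRNA in transiently transfected HepG2, harvested 24 h post-dose and measured by RT-PCR plus capillary electrophoresis.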

[19] = ATG_AP_1_CIS: Attagene CIS-FACTORIAL HepG2 Assay for human Activator Protein 1 (AP-1) (AID 2282931); conditions: HepG2 Attagene cis-factorial AP-1 reporter mRNA; actives raise or lower the signal
Outline: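 Readout is reporter transcript level from endogenous transcription factor activity, quantified by RT-PCR with fluorescent primer extension and capillary electrophoresis. Transiently transfected HepG2 cells, 24 h exposure. Curves fitted both directions versus DMSO.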

[20] = ATG_Ets_CIS: Attagene CIS-FACTORIAL HepG2 Assay for human Erythroblast Transformation Specific (ETS) (AID 2282941); conditions: HepG2 ETS cis-reporter transcription, actives raise or lower the signal
Outline: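 Cis-regulated reporter mRNA induction in HepG2 (transient transfection), 24 h exposure, RT-PCR plus capillary electrophoresis detection; DMSO serves as negative control and baseline.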

Measured: outcome

Sequence of Transcription factor E2F1 (Homo sapiens) (Q01094 whole entry, looked up): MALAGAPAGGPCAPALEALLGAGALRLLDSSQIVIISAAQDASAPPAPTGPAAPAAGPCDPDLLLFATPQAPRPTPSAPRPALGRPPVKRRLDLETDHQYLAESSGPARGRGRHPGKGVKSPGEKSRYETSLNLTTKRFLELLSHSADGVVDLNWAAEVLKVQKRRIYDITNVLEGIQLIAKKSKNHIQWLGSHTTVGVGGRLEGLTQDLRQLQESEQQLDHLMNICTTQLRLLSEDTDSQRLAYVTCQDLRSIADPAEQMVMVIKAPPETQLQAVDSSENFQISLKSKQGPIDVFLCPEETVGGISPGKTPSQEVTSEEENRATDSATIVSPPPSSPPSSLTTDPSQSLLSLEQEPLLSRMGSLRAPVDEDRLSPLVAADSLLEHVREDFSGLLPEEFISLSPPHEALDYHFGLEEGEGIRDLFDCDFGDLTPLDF
Sequence of CCAAT/enhancer-binding protein beta (Homo sapiens) (P17676 whole entry, looked up): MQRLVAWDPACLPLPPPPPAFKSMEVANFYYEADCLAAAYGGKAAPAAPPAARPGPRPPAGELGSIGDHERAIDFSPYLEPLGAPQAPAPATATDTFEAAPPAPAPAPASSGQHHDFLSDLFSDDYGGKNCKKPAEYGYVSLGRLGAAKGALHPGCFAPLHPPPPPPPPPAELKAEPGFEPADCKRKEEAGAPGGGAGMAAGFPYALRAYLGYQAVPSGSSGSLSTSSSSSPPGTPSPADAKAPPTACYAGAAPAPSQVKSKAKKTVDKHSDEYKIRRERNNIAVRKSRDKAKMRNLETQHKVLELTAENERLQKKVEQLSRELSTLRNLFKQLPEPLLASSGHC
Sequence of Retinoic acid receptor alpha (Homo sapiens) (P10276 whole entry, looked up): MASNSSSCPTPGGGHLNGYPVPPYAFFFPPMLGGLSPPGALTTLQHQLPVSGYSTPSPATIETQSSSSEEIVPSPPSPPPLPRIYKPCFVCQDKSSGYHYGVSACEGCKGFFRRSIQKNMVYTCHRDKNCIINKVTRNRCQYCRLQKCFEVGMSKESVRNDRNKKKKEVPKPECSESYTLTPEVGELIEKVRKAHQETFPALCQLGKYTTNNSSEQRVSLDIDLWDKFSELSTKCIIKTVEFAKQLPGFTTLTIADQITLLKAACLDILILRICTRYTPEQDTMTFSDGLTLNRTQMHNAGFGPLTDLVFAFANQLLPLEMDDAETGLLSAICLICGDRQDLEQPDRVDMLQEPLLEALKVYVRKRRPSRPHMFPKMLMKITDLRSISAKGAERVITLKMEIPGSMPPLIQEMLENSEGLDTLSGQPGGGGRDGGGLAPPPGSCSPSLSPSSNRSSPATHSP
Sequence of Hepatocyte nuclear factor 3-beta (Homo sapiens) (Q9Y261 whole entry, looked up): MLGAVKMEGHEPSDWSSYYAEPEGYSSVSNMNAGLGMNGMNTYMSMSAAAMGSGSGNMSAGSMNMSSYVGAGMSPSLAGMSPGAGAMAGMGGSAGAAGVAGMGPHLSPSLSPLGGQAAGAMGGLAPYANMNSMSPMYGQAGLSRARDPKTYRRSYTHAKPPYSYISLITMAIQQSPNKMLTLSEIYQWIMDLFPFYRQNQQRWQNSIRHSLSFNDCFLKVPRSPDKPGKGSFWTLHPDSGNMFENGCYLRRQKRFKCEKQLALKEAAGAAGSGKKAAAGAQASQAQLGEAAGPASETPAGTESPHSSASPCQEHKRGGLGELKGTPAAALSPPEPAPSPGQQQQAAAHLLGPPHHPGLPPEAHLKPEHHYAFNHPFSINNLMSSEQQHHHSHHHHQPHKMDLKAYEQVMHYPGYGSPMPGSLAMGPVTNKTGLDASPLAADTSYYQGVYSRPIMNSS
Sequence of Aryl hydrocarbon receptor (Homo sapiens) (P35869 whole entry, looked up): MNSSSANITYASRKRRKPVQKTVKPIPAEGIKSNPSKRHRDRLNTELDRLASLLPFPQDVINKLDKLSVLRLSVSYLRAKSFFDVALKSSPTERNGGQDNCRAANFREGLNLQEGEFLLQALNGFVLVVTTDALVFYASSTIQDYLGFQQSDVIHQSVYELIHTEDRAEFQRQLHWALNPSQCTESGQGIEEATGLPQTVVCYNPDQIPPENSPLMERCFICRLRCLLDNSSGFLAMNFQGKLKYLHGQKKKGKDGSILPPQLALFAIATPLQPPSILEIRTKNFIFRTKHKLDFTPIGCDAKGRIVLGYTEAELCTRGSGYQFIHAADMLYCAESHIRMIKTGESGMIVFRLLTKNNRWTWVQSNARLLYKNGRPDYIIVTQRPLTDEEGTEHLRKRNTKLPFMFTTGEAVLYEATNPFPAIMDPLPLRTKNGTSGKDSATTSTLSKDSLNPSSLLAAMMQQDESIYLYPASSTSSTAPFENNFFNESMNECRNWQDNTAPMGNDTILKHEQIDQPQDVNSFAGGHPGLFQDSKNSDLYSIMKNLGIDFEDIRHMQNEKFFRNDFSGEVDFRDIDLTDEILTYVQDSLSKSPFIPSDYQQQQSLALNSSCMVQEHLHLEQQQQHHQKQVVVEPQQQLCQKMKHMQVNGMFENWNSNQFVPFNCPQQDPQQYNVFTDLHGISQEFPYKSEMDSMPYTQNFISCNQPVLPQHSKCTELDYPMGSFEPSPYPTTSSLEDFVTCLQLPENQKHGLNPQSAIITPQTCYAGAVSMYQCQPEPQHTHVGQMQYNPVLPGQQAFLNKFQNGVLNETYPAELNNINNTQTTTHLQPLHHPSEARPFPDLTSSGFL

O=S(=O)(O)CCC(F)(F)C(F)(F)C(F)(F)C(F)(F)C(F)(F)C(F)(F)C(F)(F)C(F)(F)F
not listed: [17] | [18] | [19] | [20]
inactive: all other assays above

OCCCCC(F)(F)C(F)(F)C(F)(F)C(F)(F)F
not listed: [5] | [18] | [19] | [20]
inactive: all other assays above

O=C(O)C(F)(F)C(F)(F)C(F)(F)C(F)(F)C(F)(F)C(F)(F)C(F)F
not listed: [5] | [13] | [14] | [17]
inactive: all other assays above

CCOCN(C(=O)CS(=O)(=O)O)c1c(C)cccc1CC
not listed: [11] | [14] | [18] | [19] | [20]
inactive: all other assays above
